PubChem BioAssay AID1159580 (chemical genetic matrix, 2015)
About 2,000 (36%) of roughly 5,500 compounds were called active. Another 18% or so got no clear call; they are omitted. The list shows a part of the results. Unmarked numbers belong to inactive results. Cut-off read from the data, not from the text of the source: active = normalized growth mostly below about 0.91 (no sharp cut-off); inconclusive = no clear call, values can overlap the other calls; inactive = mostly above about 0.92.

Assay: chemical genetic growth profiling, strain panel (AID 1159580);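 note: tested at 20 µM; growth read once vehicle control cultures reached saturation at 30 °C; 1 = growth at the plate median or of vehicle wells; lower values mean less growth of the strain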
Conditions: S. cerevisiae deletion strains, growth OD
[1] = locus YNL153C, strain GIM3, active compounds read low

**Q.** With Oc1cc(O)c2c(c1)OC(c1ccc(O)c(O)c1)C(O)C2 (stereo not drawn) as the compound, how does the normalized growth (locus YAL013W, strain DEP1, active compounds read low) read?
**A.** 1

**Q.** What about the normalized growth (locus YAL040C, strain CLN3, active compounds read low) of the same compound?
**A.** 1.01

**Q.** And the normalized growth (locus YCL061C, strain MRC1 (second series), active compounds read low)?
**A.** 1

**Q.** What about the normalized growth (locus YDR150W, strain NUM1, active compounds read low) of the same compound?
**A.** 1.01

**Q.** And the normalized growth (locus YER002W, strain NOP16, active compounds read low)?
**A.** 1.03

**Q.** And the normalized growth (locus YGR078C, strain PAC10, active compounds read low)?
**A.** 1.01

**Q.** What about the normalized growth (locus YMR263W, strain SAP30, active compounds read low) of the same compound?
**A.** 1

**Q.** And the normalized growth [1]?
**A.** 1.03

**Q.** What about the normalized growth (locus YNL175C, strain NOP13, active compounds read low) of the same compound?
**A.** 1.02

**Q.** And the normalized growth (locus YNL197C, strain WHI3, active compounds read low)?
**A.** 1.01

**Q.** And the normalized growth (locus YNL224C, strain SQS1, active compounds read low)?
**A.** 1.01

**Q.** What about the normalized growth (locus YOR083W, strain WHI5 (second series), active compounds read low) of the same compound?
**A.** 1.02

**Q.** With O=C1c2ccc(O)cc2O[C@H](c2cc(O)c(O)c(O)c2)[C@H]1O as the compound, how does the normalized growth (locus YBR021W, strain FUR4, active compounds read low) read?
**A.** 1

**Q.** And the normalized growth (locus YBR229C, strain ROT2, active compounds read low)?
**A.** 0.992

**Q.** What about the normalized growth (locus YCL029C, strain bik1, active compounds read low) of the same compound?
**A.** 1.02

**Q.** And the normalized growth (locus YDL035C, strain GPR1, active compounds read low)?
**A.** 1

**Q.** What about the normalized growth (locus YDL074C, strain BRE1, active compounds read low) of the same compound?
**A.** 0.939

**Q.** What about the normalized growth (locus YDL101C, strain DUN1, active compounds read low) of the same compound?
**A.** 0.93

**Q.** And the normalized growth (locus YDL185W, strain tfp1, active compounds read low)?
**A.** 0.999

**Q.** What about the normalized growth (locus YDL192W, strain arf1, active compounds read low) of the same compound?
**A.** 1.01

**Q.** And the normalized growth (locus YDR101C, strain arx1, active compounds read low)?
**A.** 1

**Q.** What about the normalized growth (locus YDR162C, strain NBP2, active compounds read low) of the same compound?
**A.** 1.03

**Q.** What about the normalized growth (locus YDR318W, strain mcm21, active compounds read low) of the same compound?
**A.** 1

**Q.** And the normalized growth (locus YDR388W, active compounds read low)?
**A.** 1.01

**Q.** And the normalized growth (locus YDR502C, strain sam2, active compounds read low)?
**A.** 1.02

**Q.** What about the normalized growth (locus YEL061C, strain CIN8, active compounds read low) of the same compound?
**A.** 0.999

**Q.** What about the normalized growth (locus YER110C, active compounds read low) of the same compound?
**A.** 1.02

**Q.** And the normalized growth (locus YER155C, strain BEM2, active compounds read low)?
**A.** 1.04

**Q.** What about the normalized growth (locus YER167W, strain BCK2, active compounds read low) of the same compound?
**A.** 1.04

**Q.** And the normalized growth (locus YGL078C, strain dbp3, active compounds read low)?
**A.** 1.01

**Q.** What about the normalized growth (locus YGL086W, strain mad1, active compounds read low) of the same compound?
**A.** 1.01

**Q.** What about the normalized growth (locus YGL248W, strain PDE1, active compounds read low) of the same compound?
**A.** 1

**Q.** What about the normalized growth (locus YGR135W, strain pre9, active compounds read low) of the same compound?
**A.** 1.01

**Q.** And the normalized growth (locus YGR252W, strain gcn5, active compounds read low)?
**A.** 0.972

**Q.** And the normalized growth (locus YHR030C, strain SLT2, active compounds read low)?
**A.** 1.01

**Q.** What about the normalized growth (locus YHR079C, strain IRE1 (second series), active compounds read low) of the same compound?
**A.** 1.02

**Q.** And the normalized growth (locus YHR094C, strain hxt1, active compounds read low)?
**A.** 1.02

**Q.** And the normalized growth (locus YHR129C, strain ARP1, active compounds read low)?
**A.** 0.997

**Q.** What about the normalized growth (locus YHR200W, strain rpn10, active compounds read low) of the same compound?
**A.** 0.982

**Q.** And the normalized growth (locus YIL066C, strain RNR3, active compounds read low)?
**A.** 0.99

**Q.** And the normalized growth (locus YIL073C, strain SPO22, active compounds read low)?
**A.** 1.07

**Q.** What about the normalized growth (locus YIL125W, strain kgd1, active compounds read low) of the same compound?
**A.** 1

**Q.** What about the normalized growth (locus YIR030C, strain dcg1, active compounds read low) of the same compound?
**A.** 1.03

**Q.** And the normalized growth (locus YJL095W, strain BCK1, active compounds read low)?
**A.** 0.884

**Q.** What about the normalized growth (locus YJL134W, strain LCB3, active compounds read low) of the same compound?
**A.** 1.01

**Q.** And the normalized growth (locus YJL168C, strain set2, active compounds read low)?
**A.** 1

**Q.** And the normalized growth (locus YJL187C, strain SWE1 (second series), active compounds read low)?
**A.** 0.853 (active)

**Q.** And the normalized growth (locus YJR043C, strain POL32, active compounds read low)?
**A.** 0.998

**Q.** And the normalized growth (locus YJR075W, strain HOC1, active compounds read low)?
**A.** 1.04

**Q.** What about the normalized growth (locus YKL009W, strain mrt4, active compounds read low) of the same compound?
**A.** 1.06

**Q.** And the normalized growth (locus YKL068W, active compounds read low)?
**A.** 1.02

**Q.** And the normalized growth (locus YKL085W, strain MDH1 (second series), active compounds read low)?
**A.** 1.01

**Q.** What about the normalized growth (locus YKL085W, strain MDH1, active compounds read low) of the same compound?
**A.** 1.01

**Q.** And the normalized growth (locus YKL190W, strain CNB1, active compounds read low)?
**A.** 1.01

**Q.** And the normalized growth (locus YKR001C, strain vps1, active compounds read low)?
**A.** 1

**Q.** What about the normalized growth (locus YLR039C, strain RIC1, active compounds read low) of the same compound?
**A.** 1.04

**Q.** What about the normalized growth (locus YLR058C, strain SHM2, active compounds read low) of the same compound?
**A.** 0.92

**Q.** What about the normalized growth (locus YLR102C, strain apc9, active compounds read low) of the same compound?
**A.** 1.01

**Q.** And the normalized growth (locus YLR262C, strain YPT6, active compounds read low)?
**A.** 1.06

**Q.** And the normalized growth (locus YLR268W, strain sec22, active compounds read low)?
**A.** 1.01

**Q.** What about the normalized growth (locus YLR330W, strain CHS5, active compounds read low) of the same compound?
**A.** 1.03

**Q.** What about the normalized growth (locus YLR342W, strain FKS1 (second series), active compounds read low) of the same compound?
**A.** 0.95

**Q.** What about the normalized growth (locus YLR371W, strain rom2, active compounds read low) of the same compound?
**A.** 0.992

**Q.** What about the normalized growth (locus YLR418C, strain cdc73, active compounds read low) of the same compound?
**A.** 1.01

**Q.** What about the normalized growth (locus YML016C, strain PPZ1, active compounds read low) of the same compound?
**A.** 0.987

**Q.** And the normalized growth (locus YML032C, strain rad52, active compounds read low)?
**A.** 1.06

**Q.** What about the normalized growth (locus YML124C, strain tub3, active compounds read low) of the same compound?
**A.** 1.02

**Q.** And the normalized growth (locus YMR078C, strain ctf18, active compounds read low)?
**A.** 1.03

**Q.** What about the normalized growth (locus YMR223W, strain ubp8, active compounds read low) of the same compound?
**A.** 1.03

**Q.** What about the normalized growth (locus YMR307W, strain GAS1, active compounds read low) of the same compound?
**A.** 1.02

**Q.** What about the normalized growth (locus YNL067W, strain RPL9B, active compounds read low) of the same compound?
**A.** 1.01

**Q.** And the normalized growth [1]?
**A.** 0.947

**Q.** What about the normalized growth (locus YNL233W, strain BNI4, active compounds read low) of the same compound?
**A.** 1.02

**Q.** What about the normalized growth (locus YNL250W, strain rad50, active compounds read low) of the same compound?
**A.** 1.01

**Q.** And the normalized growth (locus YNL271C, strain bni1, active compounds read low)?
**A.** 1.01

**Q.** What about the normalized growth (locus YNL298W, strain CLA4, active compounds read low) of the same compound?
**A.** 0.996

**Q.** And the normalized growth (locus YNL307C, strain MCK1, active compounds read low)?
**A.** 1

**Q.** And the normalized growth (locus YNL322C, strain KRE1, active compounds read low)?
**A.** 1.01

**Q.** What about the normalized growth (locus YNR052C, strain pop2, active compounds read low) of the same compound?
**A.** 0.967

**Q.** And the normalized growth (locus YOL012C, strain htz1)?
**A.** 0.815

**Q.** What about the normalized growth (locus YOL147C, strain pex11, active compounds read low) of the same compound?
**A.** 1.01

**Q.** What about the normalized growth (locus YOR061W, strain CKA2, active compounds read low) of the same compound?
**A.** 1

**Q.** And the normalized growth (locus YOR069W, strain VPS5, active compounds read low)?
**A.** 1.01

**Q.** What about the normalized growth (locus YOR136W, strain idh2, active compounds read low) of the same compound?
**A.** 1.05

**Q.** What about the normalized growth (locus YOR144C, strain elg1, active compounds read low) of the same compound?
**A.** 1.02

**Q.** What about the normalized growth (locus YOR184W, strain ser1, active compounds read low) of the same compound?
**A.** 1.02

**Q.** What about the normalized growth (locus YOR316C, strain cot1, active compounds read low) of the same compound?
**A.** 1.01

**Q.** And the normalized growth (locus YPL055C, strain LGE1, active compounds read low)?
**A.** 1.02

**Q.** What about the normalized growth (locus YPR119W, strain clb2, active compounds read low) of the same compound?
**A.** 1

**Q.** And the normalized growth (locus YPR141C, strain kar3, active compounds read low)?
**A.** 1.01

**Q.** And the normalized growth (locus YPR163C, strain tif3, active compounds read low)?
**A.** 1.01

**Q.** And the normalized growth (locus YPR167C, strain met16, active compounds read low)?
**A.** 1.03

**Q.** And the normalized growth (strain wtn01, active compounds read low)?
**A.** 1.01
